Here are results for 46 compounds from PubChem BioAssay (Tox21).

Molecules are shown by their SMILES. Records with an inconclusive call do not appear. Values without a mark were called inactive. The source made the active and inactive calls. Calls come from the whole dose curve; as a rule, active = well fitted cell-killing curve with a large enough effect in the repeat runs; inconclusive = weak or mixed curves, or effect the other way; inactive = flat fitted curve, though single readings scatter.

Test [1] can be described thus: cAMP Responsive Elements (CRE) small molecule antagonists, cell-based qHTS assay: qHTS cell viability counter screen (AID 2060913). Note: nearly all actives have a fitted effect of over 40% in size. The method in brief:
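CRE-bla HEK293T cells (2,000/well, 18 h) given compound plus NKH477 0.25 uM final for 3 h at 37C; viability counter-screen by CellTiter-Glo luminescence in same wells after 30 min.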
For orientation: In qHTS, concentration-response curves come from the screen itself.

Test [2] is described as follows: cAMP Responsive Elements (CRE) small molecule agonists, cell-based qHTS assay: qHTS cell viability counter screen (AID 2060914). Note: nearly all actives have a fitted effect of over 50% in size. The method in brief: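 Cytotoxicity was measured as ATP luminescence (CellTiter-Glo, 30 min at room temperature) in the same wells as the CRE-bla FRET read-out. HEK293T CRE-bla cells had 3 h compound exposure at 37C/5% CO2.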
% is set by controls: 0 for no effect and ±100 for the full control effect.

Take `CCc1oc2ccccc2c1C(=O)c1cc(Br)c(O)c(Br)c1`: the Potency entry in test [1] and in test [2] was “inactive” in each case.
As for `CC(C)(C)c1cc(CCC(=O)OCCSCCOC(=O)CCc2cc(C(C)(C)C)c(O)c(C(C)(C)C)c2)cc(C(C)(C)C)c1O`, the Potency entry in test [1] and in test [2] was “inactive” in each case.
`O=c1c2ccccc2nnn1CCl`: the Potency result in test [1] and in test [2] was “inactive” each time.
On to `O=C(O)CCCCCCC(=O)O`, for which the Potency entry in test [1] and in test [2] was “inactive” in each case.
Consider `Nc1ccc(N=Nc2ccc(N)cc2)cc1`, for which the Potency result in test [1] and in test [2] was “inactive” each time.
Take `CCCCCCCCC(=O)OCC(C)OC(=O)CCCCCCCC` (configuration not stated): the Potency result in test [1] and in test [2] was “inactive” each time.
`Nc1ccc(C(=O)Nc2ccccc2N)cc1`: the Potency entry in test [1] and in test [2] was “inactive” in each case.
With `COc1cc(N)ccc1C`, the Potency entry in test [1] and in test [2] was “inactive” each time.
Turning to `Oc1ccc2c(c1)-c1ccccc1C2`, the Potency entry in test [1] and in test [2] was “inactive” throughout.
With `CC(=O)Nc1ccc(OC(=O)c2ccccc2OC(C)=O)cc1`, the Potency result in test [1] and in test [2] was “inactive” in each case.
`CCCCCCOc1ccc(O)cc1`: the Potency result in test [1] and in test [2] was “inactive” throughout.
For the compound `O=C[O][Al]([O]C=O)[O]C=O`, the Potency entry in test [1] and in test [2] was “inactive” each time.
Regarding `Cc1c(C)c2c(c(C)c1OC(=O)c1cccnc1)CC[C@@](C)(CCC[C@H](C)CCC[C@H](C)CCCC(C)C)O2`, the Potency result in test [1] and in test [2] was “inactive” in each case.
As for `CC(=O)c1sc(C)nc1C`, the Potency entry in test [1] and in test [2] was “inactive” throughout.
As for `OC1OC[C@@H](O)[C@H](O)[C@H]1O` (some centres not stated), the Potency result in test [1] and in test [2] was “inactive” each time.
As for `CCCOCC(C)OCC(C)O` (configuration not stated), the Potency result in test [1] and in test [2] was “inactive” in each case.
Consider `Cc1ccc(O)c(C(C)(C)C)c1`, for which the Potency result in test [1] and in test [2] was “inactive” each time.
For the compound `Cc1ccc(O)c(C(=O)c2ccccc2)c1`, the Potency entry in test [1] and in test [2] was “inactive” in each case.
Turning to `Cc1ccc(C(C)C)cc1O`, the Potency result in test [1] and in test [2] was “inactive” in each case.
Take `C=C(C)C(=O)OCCCCCCOC(=O)C(=C)C`: the Potency entry in test [1] and in test [2] was “inactive” in each case.
In the case of `NS(=O)(=O)c1ccc(Cl)c(S(N)(=O)=O)c1`, the Potency entry in test [1] and in test [2] was “inactive” throughout.
As to `CC(=O)c1cnccn1`, the Potency entry in test [1] and in test [2] was “inactive” each time.
In the case of `N#CSc1ccc(N)c([N+](=O)[O-])c1`, the Potency entry in test [1] and in test [2] was “inactive” in each case.
With `CCCCCCOCCO`, the Potency result in test [1] and in test [2] was “inactive” in each case.
As to `CCCCCCCCCCCCCCCCI`, in test [1], the viability change, negative = cytotoxic was 12.3% [at 18.9 µM]. In addition, the activity change, negative = cytotoxicity in test [2] is -9.53% [at 18.9 µM].
For `CS(=O)(=O)Nc1ccc([N+](=O)[O-])cc1Oc1ccccc1`, the Potency result in test [1] and in test [2] was “inactive” each time.
`Cc1cc(C(C)(C)C)cc(C)c1CC1=NCCN1`: the Potency entry in test [1] and in test [2] was “inactive” each time.
As for `CCCCCCCCCCCCCCCCCC(=O)OCCCCCCCCCCCCCC(C)C`, the Potency result in test [1] and in test [2] was “inactive” each time.
`CC[C@@]1(O)C(=O)OCc2c1cc1n(c2=O)Cc2cc3c(CN(C)C)c(O)ccc3nc2-1`: the Potency entry in test [1] and in test [2] was “inactive” throughout.
As for `CCCCCc1ccco1`, the Potency entry in test [1] and in test [2] was “inactive” throughout.
Take `O=C(CCN1CCN2CCCC2C1)N1c2ccccc2Sc2ccc(Cl)cc21` (configuration not stated): the viability change, negative = cytotoxic in test [1] is 0.501% [at 18.9 µM]. Besides, the activity change, negative = cytotoxicity in test [2] was 5.15% [at 18.9 µM].
Turning to `CC(=O)c1cccc([N+](=O)[O-])c1`, the Potency entry in test [1] and in test [2] was “inactive” throughout.
For `O[C@@H](c1cc(C(F)(F)F)nc2c(C(F)(F)F)cccc12)[C@H]1CCCCN1`, the Potency entry in test [1] and in test [2] was “inactive” each time.
With `CCn1cc(C(=O)O)c(=O)c2ccc(C)nc21`, the Potency entry in test [1] and in test [2] was “inactive” throughout.
On to `NS(=O)(=O)c1cc2c(cc1Cl)NC(C1CC3C=CC1C3)NS2(=O)=O` (configuration not stated), for which the Potency result in test [1] and in test [2] was “inactive” in each case.
`NC(N)=NC(N)=NCCc1ccccc1`: the Potency entry in test [1] and in test [2] was “inactive” each time.
In the case of `O=C1CCCCCN1`, the Potency entry in test [1] and in test [2] was “inactive” each time.
Turning to `c1ccc(CNc2ncnc3c2ncn3C2CCCCO2)cc1` (configuration not stated), the Potency result in test [1] and in test [2] was “inactive” throughout.
As for `COc1ccc(-n2nc(CCC(=O)N(C)O)cc2-c2ccc(Cl)cc2)cc1`, the Potency result in test [1] and in test [2] was “inactive” each time.
For the compound `CN1CCOCC1`, the Potency entry in test [1] and in test [2] was “inactive” throughout.
Turning to `COCCOC(=O)CC#N`, the Potency entry in test [1] and in test [2] was “inactive” in each case.
For `COc1cc(NCc2ccc3nc(N)nc(N)c3c2C)cc(OC)c1OC`, the Potency entry in test [1] and in test [2] was “inactive” each time.
Turning to `Cc1cnc(NS(=O)(=O)c2ccc(N)cc2)nc1`, the Potency entry in test [1] and in test [2] was “inactive” each time.
On to `C[Si](NC1CCCCC1)(NC1CCCCC1)NC1CCCCC1`, for which the Potency entry in test [1] and in test [2] was “inactive” each time.
`CCCCC(CC)CNCC(CC)CCCC` (configuration not stated): the Potency entry in test [1] and in test [2] was “inactive” each time.
For `CCN(CC)CCOC(=O)c1ccc(N)cc1`, the Potency entry in test [1] and in test [2] was “inactive” throughout.
